From PubChem BioAssay (NCI)
“And” between values parts separate entries of the source, which are not always exact repeats. Identical values can stand only once. Compounds without any hit were thinned out: in the full panel of roughly 83,000, 20% have a hit.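 Values shown are percent growth following 48 h exposure of cells in 96-well plates to a single concentration of compound; below 10 was considered active.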 The source made the active and inactive calls.

How the values were obtained:
Assay in all cases: NCI-60 one-dose screen, 48 h (100 = growth as untreated, 0 = no growth, -100 = all killed)
[1] = system: EKVX NSCLC; conditions: 10 µM unless noted
[2] = system: SN12C renal; conditions: 10 µM unless noted
[3] = system: UO-31 renal
[4] = system: ACHN renal
[5] = system: CAKI-1 renal
[6] = system: MOLT-4 leukemia
[7] = system: TK-10 renal; conditions: 10 µM unless noted
[8] = system: A498 renal
[9] = system: CCRF-CEM leukemia; conditions: 10 µM unless noted

Measured: growth

Oc1c(Br)cc(Cl)cc1C(c1cc(Cl)cc(Br)c1O)C(Cl)(Cl)Cl
active: [5]; 10 µM unless noted 1.81%
inactive: [1] 15.7% | [2] 10.8% | [3]; 10 µM unless noted 12.6% | [4]; 10 µM unless noted 10.5% | [6]; 10 µM unless noted 14.6%

N#CSCc1ccc(Cl)c(CSC#N)c1
inactive: [1] 75.1% | [2] 33.1% | [3]; 10 µM unless noted 24.6% | [7] 59.5% | [4]; 10 µM unless noted 32.5% | [5]; 10 µM unless noted 22.5% | [8]; 10 µM unless noted 18% | [9] 12% | [6]; 10 µM unless noted 17.5%

CCN(CC)CCOc1ccc(-c2nc3cc(Cl)ccc3s2)cc1
active: [3]; 10 µM unless noted -46.7% | [9] 4.45% | [6]; 10 µM unless noted -79.3%
inactive: [1] 57.3% | [2] 36% | [4]; 10 µM unless noted 10.3% | [5]; 10 µM unless noted 11.9%

CCC1OC(OC)C=CC1=O (configuration not stated)
inactive: [1] 89% | [2] 94.7% | [3]; 10 µM unless noted 93.4% | [4]; 10 µM unless noted 113% | [5]; 10 µM unless noted 113% | [8]; 10 µM unless noted 90.3% | [9] 94.5% | [6]; 10 µM unless noted 103%

O=C1c2ccccc2C(=O)c2sc(Nc3ccc(Cl)cc3)nc21
active: [4]; 10 µM unless noted -23.4% | [6]; 10 µM unless noted 6.68%
inactive: [1] 53.6% | [3]; 10 µM unless noted 21.7% | [7] 174% | [5]; 10 µM unless noted 75% | [8]; 10 µM unless noted 87.3% | [9] 13.1%

Cn1c2ccccc2c2nnc(N/N=C/c3ccccn3)nc21
active: [1] -11.9% | [3]; 10 µM unless noted 4.82% | [7] -18.9% | [4]; 10 µM unless noted -4.67% | [5]; 10 µM unless noted -21.1% | [9] -37.2% | [6]; 10 µM unless noted -21.7%
inactive: [2] 12.3% | [8]; 10 µM unless noted 34.5%

COc1ccccc1OC(=O)Oc1ccccc1OC
inactive: [1] 118% and 97% | [2] 105% and 95.8% | [3]; 10 µM unless noted 78.2% and 93.9% | [4]; 10 µM unless noted 108% and 104% | [5]; 10 µM unless noted 97.9% | [8]; 10 µM unless noted 108% and 103% | [9] 101% and 83.6% | [6]; 10 µM unless noted 93.9% and 92%

Cc1ccc2nc(C[n+]3ccc4ccccc4c3)ccc2c1
inactive: [1] 72.2% | [2] 39.3% | [3]; 10 µM unless noted 85.7% | [7] 95% | [4]; 10 µM unless noted 101% | [5]; 10 µM unless noted 98.3% | [8]; 10 µM unless noted 81% | [9] 52.6% | [6]; 10 µM unless noted 71.9%

Nc1ncnc2c1ncn2C1OC(CO)C(O)C1O (configuration not stated)
inactive: [1] 116% and 88.3% and 105% | [2] 103% and 90.3% and 97.5% | [3]; 10 µM unless noted 92.9% and 76.6% and 90.3% | [7] 114% and 106% and 118% | [4]; 10 µM unless noted 111% and 84.1% and 98.9% | [5]; 10 µM unless noted 103% and 109% and 94.5% | [9] 96.7% and 119% and 105% | [6]; 10 µM unless noted 102% and 111% and 109%

O=C(Nc1cccc(Br)c1)Oc1ccc(Cl)c2cccnc12
inactive: [3]; 10 µM unless noted 13.9% [100 µM] | [4]; 10 µM unless noted 10.1% [100 µM] | [5]; 10 µM unless noted 47% [100 µM] | [8]; 10 µM unless noted 96.1% [100 µM] | [9] 10.7% [100 µM]
active: [1] -18.3% [100 µM] | [6]; 10 µM unless noted 2% [100 µM]

O=C(Nc1cccc(Br)c1)Oc1cccc2cccnc12
inactive: [3]; 10 µM 98.6% | [3]; 100 µM 26% | [4]; 10 µM 103% | [4]; 100 µM 15.4% | [5]; 10 µM 94.4% | [5]; 100 µM 67.9% | [8]; 10 µM 97.5% | [8]; 100 µM 98.6% | [9] 14.4% [100 µM] | [6]; 10 µM 115%
active: [1] -17.3% [100 µM] | [6]; 100 µM -0.787%

CC(C)c1ccc2nc3ccc(C(=O)NCCN4CCN(c5ccccc5)CC4)cn3c(=O)c2c1
inactive: [1] 74.5% | [3]; 10 µM unless noted 50% | [7] 93.9% | [4]; 10 µM unless noted 72.1% | [5]; 10 µM unless noted 63.4% | [9] 50.7% | [6]; 10 µM unless noted 38%

O=C(/C=C\c1ccccc1)N1c2ccccc2CC1c1c[nH]c2ccccc12 (configuration not stated)
inactive: [1] 66% | [2] 74.3% | [3]; 10 µM unless noted 40.1% | [4]; 10 µM unless noted 79.4% | [5]; 10 µM unless noted 62.8% | [8]; 10 µM unless noted 54.2% | [9] 68.6% | [6]; 10 µM unless noted 44.3%

CCCCCC(CCCCC)C(=O)O
inactive: [1] 116% | [3]; 10 µM unless noted 87.6% | [7] 101% | [4]; 10 µM unless noted 109% | [5]; 10 µM unless noted 119% | [8]; 10 µM unless noted 103% | [9] 83.8% | [6]; 10 µM unless noted 96.1%

NC1=CC(=O)c2ccccc2C1=O
inactive: [1] 95% | [2] 85.5% | [3]; 10 µM unless noted 71.1% | [7] 125% | [4]; 10 µM unless noted 79.9% | [5]; 10 µM unless noted 91.9% | [9] 85.4% | [6]; 10 µM unless noted 94.3%
